Source: PubChem BioAssay AID1159580 (chemical genetic matrix, 2015)
Hit rate of the full screen: of about 5,500 compounds, about 2,000 (36%) were called active. Not shown: some 18% with an inconclusive outcome. Cut-off read from the data, not from the text of the source: active = normalized growth mostly below about 0.91 (no sharp cut-off); inconclusive = no clear call, values can overlap the other calls; inactive = mostly above about 0.92. The list shows a part of the results.

Assay: chemical genetic growth profiling, strain panel (AID 1159580);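 note: tested at 20 µM; growth read once vehicle control cultures reached saturation at 30 °C; 1 = growth at the plate median or of vehicle wells; lower values mean less growth of the strain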
Conditions: S. cerevisiae deletion strains, growth OD

Measured: normalized growth

CCNc1nc(Cl)nc(NCC)n1
inactive: locus YAL013W, strain DEP1, stronger effect = lower value 1 | locus YAL021C, strain ccr4, stronger effect = lower value 0.983 | locus YAL026C, strain drs2, stronger effect = lower value 1 | locus YAL030W, strain snc1, stronger effect = lower value 0.992 | locus YBL061C, strain skt5, stronger effect = lower value 0.991 | locus YBR009C, strain hhf1, stronger effect = lower value 0.995 | locus YBR021W, strain FUR4, stronger effect = lower value 1.03 | locus YBR023C, strain chs3, stronger effect = lower value 0.995 | locus YBR171W, strain sec66, stronger effect = lower value 0.99 | locus YBR229C, strain ROT2, stronger effect = lower value 0.993 | locus YBR231C, strain swc5, stronger effect = lower value 0.993 | locus YBR279W, strain paf1, stronger effect = lower value 1 | locus YCL011C, strain gbp2, stronger effect = lower value 1 | locus YCL016C, strain dcc1, stronger effect = lower value 1.01 | locus YCL029C, strain bik1, stronger effect = lower value 0.999 | locus YCL061C, strain MRC1, stronger effect = lower value 0.989 | locus YCL069W, strain vba3, stronger effect = lower value 0.968 | locus YCR088W, strain abp1, stronger effect = lower value 0.995 | locus YDL005C, strain med2, stronger effect = lower value 0.988 | locus YDL035C, strain GPR1, stronger effect = lower value 1 | locus YDL040C, strain nat1, stronger effect = lower value 0.999 | locus YDL074C, strain BRE1, stronger effect = lower value 0.975 | locus YDL101C, strain DUN1, stronger effect = lower value 1.01 | locus YDL134C, strain PPH21, stronger effect = lower value 1.01 | locus YDL185W, strain tfp1, stronger effect = lower value 0.991 | locus YDL192W, strain arf1, stronger effect = lower value 1 | locus YDR001C, strain nth1, stronger effect = lower value 0.998 | locus YDR069C, strain doa4, stronger effect = lower value 0.979 | locus YDR101C, strain arx1, stronger effect = lower value 0.994 | locus YDR137W, strain rgp1, stronger effect = lower value 1.01 | locus YDR150W, strain NUM1, stronger effect = lower value 0.971 | locus YDR159W, strain sac3, stronger effect = lower value 0.979 | locus YDR162C, strain NBP2, stronger effect = lower value 0.97 | locus YDR195W, strain ref2 0.942 | locus YDR297W, strain sur2, stronger effect = lower value 0.982 | locus YDR318W, strain mcm21, stronger effect = lower value 1 | locus YDR334W, strain swr1, stronger effect = lower value 0.996 | locus YDR335W, strain msn5, stronger effect = lower value 0.989 | locus YDR388W, stronger effect = lower value 1 | locus YDR392W, strain spt3, stronger effect = lower value 1.01 | locus YDR502C, strain sam2, stronger effect = lower value 1.01 | locus YEL003W, strain gim4, stronger effect = lower value 1.01 | locus YEL037C, strain rad23, stronger effect = lower value 1 | locus YEL061C, strain CIN8 (second series), stronger effect = lower value 0.997 | locus YEL061C, strain CIN8, stronger effect = lower value 0.997 | locus YER015W, strain faa2, stronger effect = lower value 1 | locus YER016W, strain bim1, stronger effect = lower value 1.01 | locus YER110C, stronger effect = lower value 0.996 | locus YER111C, strain swi4, stronger effect = lower value 0.996 | locus YER155C, strain BEM2 (second series), stronger effect = lower value 0.973 | locus YER155C, strain BEM2, stronger effect = lower value 1 | locus YER167W, strain BCK2, stronger effect = lower value 1 | locus YFR010W, strain ubp6, stronger effect = lower value 1 | locus YGL078C, strain dbp3, stronger effect = lower value 1 | locus YGL086W, strain mad1, stronger effect = lower value 1 | locus YGL167C, strain pmr1, stronger effect = lower value 1 | locus YGL173C, strain kem1, stronger effect = lower value 0.99 | locus YGL227W, strain vid30, stronger effect = lower value 0.978 | locus YGL240W, strain doc1, stronger effect = lower value 0.986 | locus YGL248W, strain PDE1, stronger effect = lower value 1.03 | locus YGL253W, strain hxk2, stronger effect = lower value 0.993 | locus YGR078C, strain PAC10, stronger effect = lower value 0.989 | locus YGR135W, strain pre9, stronger effect = lower value 1 | locus YGR229C, strain SMI1, stronger effect = lower value 1 | locus YGR252W, strain gcn5, stronger effect = lower value 1.02 | locus YHR013C, strain ard1, stronger effect = lower value 0.998 | locus YHR027C, strain rpn1, stronger effect = lower value 1 | locus YHR030C, strain SLT2, stronger effect = lower value 0.98 | locus YHR079C, strain IRE1 (second series), stronger effect = lower value 1.01 | locus YHR094C, strain hxt1, stronger effect = lower value 1 | locus YHR129C, strain ARP1, stronger effect = lower value 0.96 | locus YHR142W, strain chs7, stronger effect = lower value 1.02 | locus YHR200W, strain rpn10, stronger effect = lower value 1.01 | locus YIL066C, strain RNR3, stronger effect = lower value 1.01 | locus YIL073C, strain SPO22, stronger effect = lower value 1.09 | locus YIL125W, strain kgd1, stronger effect = lower value 1 | locus YIR030C, strain dcg1, stronger effect = lower value 1.01 | locus YJL092W, strain hpr5, stronger effect = lower value 1 | locus YJL095W, strain BCK1 (second series), stronger effect = lower value 0.994 | locus YJL095W, strain BCK1, stronger effect = lower value 0.994 | locus YJL115W, strain asf1, stronger effect = lower value 1 | locus YJL129C, strain trk1, stronger effect = lower value 0.986 | locus YJL134W, strain LCB3, stronger effect = lower value 0.993 | locus YJL154C, strain vps35, stronger effect = lower value 0.992 | locus YJL164C, strain tpk1, stronger effect = lower value 0.999 | locus YJL166W, strain qcr8, stronger effect = lower value 0.987 | locus YJL168C, strain set2, stronger effect = lower value 1.01 | locus YJL187C, strain SWE1 (second series), stronger effect = lower value 1
